Results on eleven compounds are retold here after PubChem BioAssay (EPA / NIEHS).

In assay [1] the target is human Protein Phosphatase, Mg2+/Mn2+ Dependent 1A (PPM1A), PPM1A (gene 5494) (UniProt P35813). The assay is described as follows: NVS_ENZ_hPPM1A: NovaScreen (NVS) Enzymatic Assay for human Protein Phosphatase, Mg2+/Mn2+ Dependent 1A (PPM1A) (AID 2283198). The method in brief:
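Primary screen in duplicate at 25 uM, with actives then titrated to a maximum of 50 uM. Recombinant PPM1A dephosphorylation of fluorescent substrate measured at 1 h, with substrate and product separated by mobility shift; inhibition fitted against DMSO.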

For assay [2], the target named is Tyrosine-protein phosphatase non-receptor type 11 (Homo sapiens) (UniProt Q06124). The assay is described as follows: NVS_ENZ_hPTPN11: NovaScreen (NVS) Enzymatic Assay for human Protein Tyrosine Phosphatase Non-receptor Type 11 (PTPN11) (AID 2283202). The essentials:
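Compounds first tested in duplicate at 25 uM; those reaching ~30% inhibition rerun in singleton concentration-response, top 50 uM. Phosphatase activity measured after 0.5 h by fluorescence with mobility-shift separation, relative to DMSO.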

Assay [3] addresses Tyrosine-protein phosphatase non-receptor type 13 (Homo sapiens) (UniProt Q12923). As to the kind of experiment: NVS_ENZ_hPTPN13: NovaScreen (NVS) Enzymatic Assay for human Protein Tyrosine Phosphatase Non-receptor Type 13 (PTPN13) (AID 2283205). The essentials:
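Screened first at a single 25 uM in duplicate; compounds passing the threshold (e.g. 30% inhibition) were rerun in concentration series, top 50 uM. Recombinant enzyme, fluorescent substrate, mobility-shift separation, 0.5 h read. Data fitted as inhibition relative to DMSO.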

The target of assay [4] is human Protein Tyrosine Phosphatase Non-receptor Type 9 (PTPN9), PTPN9 (gene 5780) (UniProt P43378). As to the kind of experiment: NVS_ENZ_hPTPN9: NovaScreen (NVS) Enzymatic Assay for human Protein Tyrosine Phosphatase Non-receptor Type 9 (PTPN9) (AID 2283209). The essentials: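 Sf9-expressed enzyme in a cell-free assay, fluorescence read 1.33 h after dosing with mobility-shift separation of substrate and product. Tested at 25 uM in duplicate, then up to 50 uM; signal loss versus DMSO.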
Sequence of human Protein Tyrosine Phosphatase Non-receptor Type 9 (PTPN9), PTPN9 (gene 5780) (P43378 whole entry, looked up): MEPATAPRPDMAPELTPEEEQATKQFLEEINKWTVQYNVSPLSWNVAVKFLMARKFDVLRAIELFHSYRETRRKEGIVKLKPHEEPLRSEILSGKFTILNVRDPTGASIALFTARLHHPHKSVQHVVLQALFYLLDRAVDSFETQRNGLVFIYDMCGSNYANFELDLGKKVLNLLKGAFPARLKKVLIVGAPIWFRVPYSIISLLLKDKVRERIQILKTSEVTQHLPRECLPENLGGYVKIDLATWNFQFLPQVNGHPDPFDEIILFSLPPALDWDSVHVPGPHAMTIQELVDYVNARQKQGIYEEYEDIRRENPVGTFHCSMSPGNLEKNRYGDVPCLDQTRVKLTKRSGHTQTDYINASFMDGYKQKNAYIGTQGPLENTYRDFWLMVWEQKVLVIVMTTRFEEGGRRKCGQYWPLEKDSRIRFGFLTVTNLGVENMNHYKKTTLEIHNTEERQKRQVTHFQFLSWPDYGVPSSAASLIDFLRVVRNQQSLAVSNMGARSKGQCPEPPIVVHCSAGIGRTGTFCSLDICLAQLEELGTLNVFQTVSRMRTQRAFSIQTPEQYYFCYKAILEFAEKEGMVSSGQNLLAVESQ

The target in assay [5] is human Protein Tyrosine Phosphatase Receptor Type F (PTPRF), PTPRF (gene 5792) (UniProt P10586). The assay is described as follows: NVS_ENZ_hPTPRF: NovaScreen (NVS) Enzymatic Assay for human Protein Tyrosine Phosphatase Receptor Type F (PTPRF) (AID 2283213). The essentials:
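Cell-free fluorescence enzyme assay with recombinant protein and substrate; product separated by electrophoretic mobility shift. Read 1 h after dosing, single 25 uM duplicate screen, then concentration-response up to 50 uM; loss of signal vs DMSO.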

Assay [6] addresses human Protein Tyrosine Phosphatase Receptor Type M (PTPRM), PTPRM (gene 5797) (UniProt P28827). The assay is described as follows: NVS_ENZ_hPTPRM: NovaScreen (NVS) Enzymatic Assay for human Protein Tyrosine Phosphatase Receptor Type M (PTPRM) (AID 2283215). The method in brief:
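Read-out is fluorescence after electrophoretic separation of substrate and product, taken 1.33 h post-dosing with recombinant enzyme. Compounds screened at 25 uM in duplicate, then concentration series for actives; activity as signal loss relative to DMSO.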

The target in assay [7] is human Sirtuin 2 (SIRT2), SIRT2 (gene 22933) (UniProt Q8IXJ6). The assay is described as follows: NVS_ENZ_hSIRT2: NovaScreen (NVS) Enzymatic Assay for human Sirtuin 2 (SIRT2) (AID 2283217). The method in brief:
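Single-point duplicate screen at 25 uM, then concentration-response (max 50 uM) for chemicals passing threshold. Enzyme activity of recombinant human SIRT2 measured after 1 hr by fluorescence with mobility-shift separation of product; DMSO baseline.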

Assay [8] concerns the target human SRC Proto-Oncogene, Non-receptor Tyrosine Kinase (SRC), SRC (gene 6714) (UniProt P12931). As to the kind of experiment: NVS_ENZ_hSRC: NovaScreen (NVS) Enzymatic Assay for human SRC Proto-Oncogene, Non-receptor Tyrosine Kinase (SRC) (AID 2283223). The essentials:
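Compounds passing 30% inhibition at 25 uM (duplicate) were titrated to a top concentration of 50 uM. Enzyme activity read by fluorescence with mobility-shift substrate/product separation after 1 h; DMSO baseline.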

In assay [9] the target is human Protein Tyrosine Phosphatase Non-receptor Type 1 (PTPN1), PTPN1 (gene 5770) (UniProt P18031). The assay is described as follows: NVS_ENZ_hPTPN1: NovaScreen (NVS) Enzymatic Assay for human Protein Tyrosine Phosphatase Non-receptor Type 1 (PTPN1) (AID 2283201). The method in brief:
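Chemicals were first tested in duplicate at 25 uM, and those passing threshold went on to singleton concentration series topping at 50 uM. Recombinant enzyme, specific substrate, product separated by mobility shift, fluorescence read at 1.33 h; activity loss relative to DMSO.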

Assay [10] deals with Tyrosine-protein phosphatase non-receptor type 12 (Homo sapiens) (UniProt Q05209). As to the kind of experiment: NVS_ENZ_hPTPN12: NovaScreen (NVS) Enzymatic Assay for human Protein Tyrosine Phosphatase Non-receptor Type 12 (PTPN12) (AID 2283204). The essentials: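 Single-concentration duplicates (25 uM) preceded singleton concentration-response up to 50 uM for chemicals passing threshold. Cell-free recombinant PTPN12 activity was read 1.33 h after dosing via fluorescence after mobility-shift separation; loss of signal versus DMSO.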

Assay [11] deals with Tyrosine-protein phosphatase non-receptor type 14 (Homo sapiens) (UniProt Q15678). As to the kind of experiment: NVS_ENZ_hPTPN14: NovaScreen (NVS) Enzymatic Assay for human Protein Tyrosine Phosphatase Non-receptor Type 14 (PTPN14) (AID 2283206). The method in brief:
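Fluorescent substrate turnover by recombinant human PTPN14 was measured 0.5 h after compound addition, with substrate and product separated by mobility shift. Single-point screening at 25 uM, then concentration-response up to 50 uM for chemicals meeting threshold (e.g., 30% inhibition).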

Assay [12] concerns the target human Protein Tyrosine Phosphatase Non-receptor Type 4 (PTPN4), PTPN4 (gene 5775) (UniProt P29074). The assay is described as follows: NVS_ENZ_hPTPN4: NovaScreen (NVS) Enzymatic Assay for human Protein Tyrosine Phosphatase Non-receptor Type 4 (PTPN4) (AID 2283208). The essentials: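 Screened in duplicate at 25 uM, with hits then titrated to a top concentration of 50 uM. Recombinant Sf9-derived PTPN4 turnover was read by fluorescence with electrophoretic separation, 1.33 h after compound addition. DMSO served as baseline.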

In assay [13] the target is human Rho Associated Coiled-coil Containing Protein Kinase 1 (ROCK1), ROCK1 (gene 6093) (UniProt Q13464). As to the kind of experiment: NVS_ENZ_hROCK1: NovaScreen (NVS) Enzymatic Assay for human Rho Associated Coiled-coil Containing Protein Kinase 1 (ROCK1) (AID 2283214). The method in brief:
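Compounds first run in duplicate at 25 uM against recombinant human ROCK1, then followed in concentration series. Kinase activity was read 1 h post-dosing by fluorescence with mobility-shift separation, as signal loss relative to DMSO.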

For assay [14], the target named is human Sirtuin 1 (SIRT1), SIRT1 (gene 23411) (UniProt Q96EB6). As to the kind of experiment: NVS_ENZ_hSIRT1: NovaScreen (NVS) Enzymatic Assay for human Sirtuin 1 (SIRT1) (AID 2283219). The method in brief:
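Cell-free recombinant SIRT1 with a fluorescent substrate; substrate and product separated by electrophoretic mobility shift and read by fluorescence intensity, 1 h after dosing. Primary screen at 25 uM in duplicate; hits re-run in concentration-response up to 50 uM, relative to DMSO.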

Assay [15] addresses human Tropomyosin Receptor Kinase A (TRKA), NTRK1 (gene 4914) (UniProt P04629). The assay is described as follows: NVS_ENZ_hTrkA: NovaScreen (NVS) Enzymatic Assay for human Tropomyosin Receptor Kinase A (TRKA) (AID 2283224). The method in brief: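 Compounds were screened at 25 uM in duplicate, then concentration series to a 50 uM top for those meeting threshold (e.g. 30% inhibition). Enzyme was recombinant human TrkA, incubated 1 h. Product formation was quantified by fluorescence after mobility-shift separation.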

The target of assay [16] is human Protein Tyrosine Phosphatase Receptor Type B (PTPRB), PTPRB (gene 5787) (UniProt P23467). As to the kind of experiment: NVS_ENZ_hPTPRB: NovaScreen (NVS) Enzymatic Assay for human Protein Tyrosine Phosphatase Receptor Type B (PTPRB) (AID 2283211). The essentials:
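Recombinant human PTPRB with a fluorescent substrate, product separated by electrophoretic mobility shift; read 1 h after dosing. Primary screen in duplicate at 25 uM; actives then retested in concentration series; loss of signal versus DMSO.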

Assay [17] deals with human Sirtuin 3 (SIRT3), SIRT3 (gene 23410) (UniProt Q9NTG7). The assay is described as follows: NVS_ENZ_hSIRT3: NovaScreen (NVS) Enzymatic Assay for human Sirtuin 3 (SIRT3) (AID 2283222). The essentials: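 Cell-free enzyme assay with recombinant protein and fluorescent substrate, product separated by electrophoretic mobility shift; read 1 hour after dosing. Screened in duplicate at 25 uM, then singleton concentration-response up to 50 uM; loss of signal versus DMSO.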

The target in assay [18] is human Vascular Endothelial Growth Factor Receptor 1 (VEGFR1), FLT1 (gene 2321) (UniProt P17948). The assay is described as follows: NVS_ENZ_hVEGFR1: NovaScreen (NVS) Enzymatic Assay for human Vascular Endothelial Growth Factor Receptor 1 (VEGFR1) (AID 2283226). The essentials:
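Kinase activity of recombinant human VEGFR1 was read by fluorescence after electrophoretic separation of product from substrate, 1 h post-dosing; initial duplicate single-point testing at 25 uM, followed by concentration-series follow-up, with DMSO as baseline.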

The target of assay [19] is Serine/threonine-protein phosphatase PP1-alpha catalytic subunit (Homo sapiens) (UniProt P62136). As to the kind of experiment: NVS_ENZ_hPPP1CA: NovaScreen (NVS) Enzymatic Assay for human Protein Phosphatase 1 Aatalytic subunit Alpha (PPP1CA) (AID 2283200). The method in brief: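 Chemicals were first screened in duplicate at 25 uM, and those passing threshold (e.g. 30% inhibition) were run as concentration series to 50 uM. Cell-free recombinant protein, 1.33 h read, fluorescent substrate/product mobility-shift detection, normalised to DMSO.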

Records with an inconclusive call do not appear. Activity calls are given as the source filed them. How the source made its calls: active means hit-call score of the fitted dose curve at least 0.9, where 1 is the maximum; inconclusive means response in the unintended direction; inactive means score below 0.9.

Sequence of Tyrosine-protein phosphatase non-receptor type 11 (Homo sapiens) (Q06124 whole entry, looked up): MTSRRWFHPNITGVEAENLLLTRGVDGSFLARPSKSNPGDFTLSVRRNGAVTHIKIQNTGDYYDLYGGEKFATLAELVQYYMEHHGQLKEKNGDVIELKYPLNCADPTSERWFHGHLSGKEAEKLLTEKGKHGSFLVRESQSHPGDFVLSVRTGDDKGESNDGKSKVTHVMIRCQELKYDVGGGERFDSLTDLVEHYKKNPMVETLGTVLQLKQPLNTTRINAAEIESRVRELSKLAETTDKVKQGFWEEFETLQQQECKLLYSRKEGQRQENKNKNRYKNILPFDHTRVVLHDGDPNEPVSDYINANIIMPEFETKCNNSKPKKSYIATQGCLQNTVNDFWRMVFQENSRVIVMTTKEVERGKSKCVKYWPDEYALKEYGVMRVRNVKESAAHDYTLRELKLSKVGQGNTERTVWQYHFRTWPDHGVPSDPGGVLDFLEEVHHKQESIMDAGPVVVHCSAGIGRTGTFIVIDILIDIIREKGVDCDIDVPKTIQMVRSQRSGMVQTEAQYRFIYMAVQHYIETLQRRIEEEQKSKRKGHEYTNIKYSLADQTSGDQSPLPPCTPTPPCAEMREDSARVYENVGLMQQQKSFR
Sequence of Tyrosine-protein phosphatase non-receptor type 13 (Homo sapiens) (Q12923 whole entry, looked up): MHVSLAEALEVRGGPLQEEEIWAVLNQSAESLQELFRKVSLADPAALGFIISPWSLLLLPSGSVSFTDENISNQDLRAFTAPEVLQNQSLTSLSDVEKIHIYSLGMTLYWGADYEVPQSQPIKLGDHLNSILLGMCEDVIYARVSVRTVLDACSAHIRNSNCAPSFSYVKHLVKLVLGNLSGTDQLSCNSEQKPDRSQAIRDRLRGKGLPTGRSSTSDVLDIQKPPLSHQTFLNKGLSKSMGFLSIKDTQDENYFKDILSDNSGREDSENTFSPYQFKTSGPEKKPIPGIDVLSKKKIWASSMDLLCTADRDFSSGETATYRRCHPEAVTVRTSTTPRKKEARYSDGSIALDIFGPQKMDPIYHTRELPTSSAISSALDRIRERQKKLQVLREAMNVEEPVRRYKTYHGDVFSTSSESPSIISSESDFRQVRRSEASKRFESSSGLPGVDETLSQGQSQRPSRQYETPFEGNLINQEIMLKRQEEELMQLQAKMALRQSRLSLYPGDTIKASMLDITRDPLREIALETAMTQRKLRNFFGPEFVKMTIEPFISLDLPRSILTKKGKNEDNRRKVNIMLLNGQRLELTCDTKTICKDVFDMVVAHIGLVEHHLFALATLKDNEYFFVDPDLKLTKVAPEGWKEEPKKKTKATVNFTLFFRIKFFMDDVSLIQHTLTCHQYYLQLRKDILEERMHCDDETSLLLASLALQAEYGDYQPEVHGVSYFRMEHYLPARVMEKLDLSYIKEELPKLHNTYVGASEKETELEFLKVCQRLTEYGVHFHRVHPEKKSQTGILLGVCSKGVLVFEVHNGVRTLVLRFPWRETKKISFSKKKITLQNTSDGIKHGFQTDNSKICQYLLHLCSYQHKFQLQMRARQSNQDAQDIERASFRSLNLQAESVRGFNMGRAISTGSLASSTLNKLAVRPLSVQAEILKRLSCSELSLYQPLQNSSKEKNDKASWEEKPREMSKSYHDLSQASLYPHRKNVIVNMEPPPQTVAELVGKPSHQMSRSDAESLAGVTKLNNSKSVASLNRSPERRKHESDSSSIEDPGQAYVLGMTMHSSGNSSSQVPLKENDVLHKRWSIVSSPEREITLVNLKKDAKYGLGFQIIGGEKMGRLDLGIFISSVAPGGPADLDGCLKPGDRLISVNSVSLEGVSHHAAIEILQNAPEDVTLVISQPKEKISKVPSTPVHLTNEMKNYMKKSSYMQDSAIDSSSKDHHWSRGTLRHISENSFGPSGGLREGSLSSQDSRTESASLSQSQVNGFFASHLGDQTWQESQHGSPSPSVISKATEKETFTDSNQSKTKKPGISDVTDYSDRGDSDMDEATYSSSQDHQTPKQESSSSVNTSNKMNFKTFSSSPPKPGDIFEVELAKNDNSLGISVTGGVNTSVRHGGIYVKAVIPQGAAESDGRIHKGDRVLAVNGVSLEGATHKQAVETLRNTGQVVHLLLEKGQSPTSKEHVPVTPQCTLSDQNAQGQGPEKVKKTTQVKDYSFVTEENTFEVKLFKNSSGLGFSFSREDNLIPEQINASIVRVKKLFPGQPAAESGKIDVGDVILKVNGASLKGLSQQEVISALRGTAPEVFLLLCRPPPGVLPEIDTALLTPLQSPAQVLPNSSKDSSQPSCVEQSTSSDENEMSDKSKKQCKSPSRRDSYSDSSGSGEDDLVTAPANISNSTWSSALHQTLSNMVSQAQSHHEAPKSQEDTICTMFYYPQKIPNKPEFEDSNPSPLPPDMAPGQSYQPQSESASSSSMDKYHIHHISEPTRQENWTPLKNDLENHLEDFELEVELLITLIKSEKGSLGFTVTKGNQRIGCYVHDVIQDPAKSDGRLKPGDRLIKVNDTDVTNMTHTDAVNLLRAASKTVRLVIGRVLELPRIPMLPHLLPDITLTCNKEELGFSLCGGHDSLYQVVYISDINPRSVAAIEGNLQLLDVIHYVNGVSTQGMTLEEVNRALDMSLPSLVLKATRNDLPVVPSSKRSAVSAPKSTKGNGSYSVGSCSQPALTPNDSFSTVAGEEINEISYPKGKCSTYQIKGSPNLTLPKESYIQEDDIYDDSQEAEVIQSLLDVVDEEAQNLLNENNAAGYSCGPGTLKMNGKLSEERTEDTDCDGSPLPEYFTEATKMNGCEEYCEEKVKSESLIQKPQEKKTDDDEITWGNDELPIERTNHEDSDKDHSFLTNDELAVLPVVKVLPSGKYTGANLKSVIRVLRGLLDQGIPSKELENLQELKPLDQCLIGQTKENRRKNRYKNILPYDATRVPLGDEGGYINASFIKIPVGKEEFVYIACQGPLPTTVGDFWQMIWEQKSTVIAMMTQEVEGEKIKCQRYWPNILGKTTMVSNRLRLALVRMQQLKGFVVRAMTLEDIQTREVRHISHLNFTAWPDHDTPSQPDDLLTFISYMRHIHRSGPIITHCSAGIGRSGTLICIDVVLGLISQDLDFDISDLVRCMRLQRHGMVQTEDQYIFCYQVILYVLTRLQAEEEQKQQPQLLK
Sequence of human Protein Tyrosine Phosphatase Non-receptor Type 1 (PTPN1), PTPN1 (gene 5770) (P18031 whole entry, looked up): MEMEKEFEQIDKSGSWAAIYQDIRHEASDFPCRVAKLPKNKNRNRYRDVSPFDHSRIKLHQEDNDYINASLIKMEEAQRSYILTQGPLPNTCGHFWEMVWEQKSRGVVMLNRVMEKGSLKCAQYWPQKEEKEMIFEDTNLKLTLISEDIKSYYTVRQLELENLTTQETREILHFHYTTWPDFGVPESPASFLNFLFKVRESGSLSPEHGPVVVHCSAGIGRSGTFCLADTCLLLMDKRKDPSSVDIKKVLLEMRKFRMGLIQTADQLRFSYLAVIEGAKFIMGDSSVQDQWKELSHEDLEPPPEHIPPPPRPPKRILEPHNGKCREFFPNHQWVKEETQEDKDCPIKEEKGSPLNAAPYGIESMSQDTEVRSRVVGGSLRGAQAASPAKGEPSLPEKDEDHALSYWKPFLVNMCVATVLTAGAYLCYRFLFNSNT
Sequence of human Sirtuin 1 (SIRT1), SIRT1 (gene 23411) (Q96EB6 whole entry, looked up): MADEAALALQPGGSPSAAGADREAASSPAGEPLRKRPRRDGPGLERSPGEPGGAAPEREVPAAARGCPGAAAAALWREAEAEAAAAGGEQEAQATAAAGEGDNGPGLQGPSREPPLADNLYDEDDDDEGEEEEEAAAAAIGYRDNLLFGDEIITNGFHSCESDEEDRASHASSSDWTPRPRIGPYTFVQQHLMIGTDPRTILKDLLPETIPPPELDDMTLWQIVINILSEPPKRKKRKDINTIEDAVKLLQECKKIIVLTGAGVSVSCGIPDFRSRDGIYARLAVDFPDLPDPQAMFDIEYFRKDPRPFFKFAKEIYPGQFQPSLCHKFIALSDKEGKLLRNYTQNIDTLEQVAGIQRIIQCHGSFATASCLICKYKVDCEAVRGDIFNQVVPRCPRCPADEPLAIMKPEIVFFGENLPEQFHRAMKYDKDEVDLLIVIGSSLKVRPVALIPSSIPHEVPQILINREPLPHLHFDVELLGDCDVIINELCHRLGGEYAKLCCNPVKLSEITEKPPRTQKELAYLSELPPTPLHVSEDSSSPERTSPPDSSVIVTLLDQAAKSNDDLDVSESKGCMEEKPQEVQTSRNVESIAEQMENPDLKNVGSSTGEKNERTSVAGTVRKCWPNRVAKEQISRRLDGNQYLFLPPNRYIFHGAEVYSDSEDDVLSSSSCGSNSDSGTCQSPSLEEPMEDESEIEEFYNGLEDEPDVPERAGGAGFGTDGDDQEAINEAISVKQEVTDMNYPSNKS

As for `COc1cc2c(c(OC)c1OC)-c1ccc(OC)c(=O)cc1[C@@H](NC(C)=O)CC2`, the call in [1] was inactive.

As to `O=C1CN(N=Cc2ccc([N+](=O)[O-])o2)C(=O)N1`, in assay [2], the result was inactive.

On to `O=C(O)c1ccc2c(c1)nc(C(=O)NC1CCN(C3CC3)CC1)n2Cc1cc(-c2ccc(Cl)s2)on1`, for which the AC50 (commonly the concentration at which the activity in the assay is half-maximal) in assay [3] is 257 nM (active). Besides, the compound was called inactive in assay [4], in assay [5], in assay [6], in assay [7] and in assay [8].

For `O=c1[nH]cnc2c1ncn2[C@H]1CC[C@@H](CO)O1`, the compound was called inactive in assay [9], in assay [2], in [10], in assay [3], in assay [11] and in assay [12]. For the same compound, the compound was classed as inactive in [13], in assay [6], in assay [14], in assay [8] and in assay [15].

For `OC(CCl)CCl`, the outcome in assay [3] was inactive.

Take `CCCC(CCC)C(=O)O`: the compound was called inactive in assay [9], in assay [2], in assay [3], in assay [11], in assay [4] and in [16]. The result in assay [13], in [7], in assay [14], in assay [17], in [8] and in assay [15] was inactive.

Regarding `O=C(NO)C1(NS(=O)(=O)c2ccc(Oc3ccc(F)cc3)cc2)CCOCC1`, the compound was classed as inactive in assay [1], in [9], in assay [12] and in assay [18].

In the case of `CC(C)CCCCCCOC(=O)C1CCCCC1C(=O)OCCCCCCC(C)C` (stereo unspecified), the call in assay [19] was inactive.

For `CCc1cccc(CC)c1N`, the compound was classed as inactive in assay [9] and in assay [14].

As for `CCCCCCCCCC`, the result in [10] was inactive.

With `CCCCC(CC)C(=O)OCCOCCOCCOC(=O)C(CC)CCCC` (stereo unspecified), in assay [4], the result was inactive.
